Results as given in PubChem BioAssay (NCATS).
Results filed as inconclusive are left out. Active and inactive are the calls of the source. Unless noted, calls follow the shape of the dose curve; as a rule, active = well fitted curve in the direction sought with a large enough effect; inconclusive = small, poorly fitted or top-dose-only effect, or another doubt; inactive = no such curve, though single readings can be large; an effect the other way counts as inactive or inconclusive.

Tests used:
[1] = target: Lysosomal acid glucosylceramidase (Homo sapiens) (UniProt P04062); experiment: Glucocerebrosidase-p2 (AID 348; in the data active = potency below about 10 µM; also: potency is read from the fitted curve at half-maximal effect); conditions: purified GBA, blue fluorogenic substrate, 40 min
Method in brief: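 Compounds titrated from 0.6 nM upwards against 0.2 nM enzyme in pH 5.9 citric acid/KH2PO4, taurocholate, tween-20; blue fluorogenic substrate 80 uM, 40 min room temperature, stopped and read Ex 365/Em 440 for AC50.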

[2] = target: Cytochrome P450 1A2 (Homo sapiens) (UniProt P05177); experiment: p450-cyp1a2 (AID 410; calls by dose curve; also: potency is read from the fitted curve at half-maximal effect); conditions: recombinant CYP1A2, luciferin-ME demethylation, luminescence; series mostly up to 11.4 µM
Method in brief: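 20nM CYP1A2 with 100uM Luciferin-ME (at Km) in 100mM KPO4; compound preincubated 10 min, NADPH regeneration added, 60 min at room temperature. Luciferin quantified by luminescence after detection reagent; normalized to 57 uM furafylline.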

[3] = Cell Viability - HepG2 (AID 433; calls by dose curve;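 also: potency is read from the fitted curve at half-maximal effect; potency for ATP loss meaning cytotoxicity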); conditions: qHTS
Method in brief: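 Read-out is luciferase-based quantitation of cellular ATP as a measure of viable HepG2 cells after 40 h treatment at 37 °C. Signal decrease is scaled between DMSO-only and 100 uM tamoxifen controls, with AC50 fitted by the Hill equation.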

[4] = Stat Signaling Pathway (AID 446; active = well fitted curve in either direction with a large enough effect, not every such curve was filed as active;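 also: ME-180 cervical cancer cells given 40 pM IL-6 alongside compound; SIE-controlled beta-lactamase reporter measured as 460/530 nm FRET emission ratio; % is scaled to controls: 0 for no effect and ±100 for the full control effect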); conditions: ME-180 SIE beta-lactamase reporter, IL-6 stimulated, 5 h; at 7.69 µM (top of the series) unless noted
Method in brief: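 Reporter line: ME-180 cervical carcinoma, SIE-beta-lactamase. Treatment: compound with 40 pM IL-6, 5 hrs, 37 C, in low-serum OPTI-MEM with 10 mM HEPES pH 7.3. Detection: 460/530 nm fluorescence.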

[5] = target: Glucocorticoid receptor (Homo sapiens) (UniProt P04150); experiment: GR-GFP Redistribution (AID 450;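 active = compounds whose dose series gives a full or clear partial fitted curve of increased nuclear translocation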; also: potency is read from the fitted curve at half-maximal effect); conditions: U2OS GR-GFP nuclear translocation, laser cytometry, 2 h
[6] = target: Glucocorticoid receptor (Homo sapiens) (UniProt P04150); experiment: GR-EFC Redistribution (AID 451; calls by dose curve; also: potency is read from the fitted curve at half-maximal effect); conditions: CHO-K1 GR-EFC translocation, beta-gal luminescence, 2 h
Method in brief: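 CHO-K1 cells expressing nuclear EA and GR-ED fragments of b-gal; compounds titrated up to 46 uM final, 2 h at 37 C. GR nuclear translocation read as complemented b-gal luminescence after 1 h RT detection.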

[7] = Cell Viability - N2a (AID 540); conditions: N2a mouse neuroblastoma cell viability; activity change, negative = cytotoxicity: at 92.2 µM (top of the series); also: potency is read from the fitted curve at half-maximal effect; nearly all actives have a fitted effect of over 45% in size
Method in brief: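 Mouse neuroblastoma N2a cells, 1500/well, exposed to compounds 40 h at 37 °C in complete medium. Viability measured as cellular ATP by CellTiter-Glo luminescence; AC50 from Hill fits of concentration-response.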

[8] = Cell Viability - NIH 3T3 (AID 541); conditions: NIH 3T3 cell viability, qHTS; activity change, negative = cytotoxicity: at 92.2 µM (top of the series); also: potency is read from the fitted curve at half-maximal effect; nearly all actives have a fitted effect of over 25% in size
Method in brief: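 Mouse NIH 3T3 fibroblasts, 1000 cells/well, rested 5 hr at 37 °C, then exposed to compound for 40 hr at 37 °C in complete medium. Viability read as intracellular ATP by CellTiter-Glo luminescence; AC50 from Hill-equation fits of concentration-response data.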

[9] = Cell Viability - HUV-EC-C (AID 542); conditions: HUV-EC-C endothelial cell viability, qHTS; series mostly up to 92.2 µM; also: potency is read from the fitted curve at half-maximal effect; nearly all actives have a fitted effect of over 35% in size
Method in brief: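 HUV-EC-C human vascular endothelial cells, 1000/well, exposed to compound for 40 hr at 37 °C in complete medium. Intracellular ATP was read by CellTiter-Glo luminescence. AC50 came from Hill-equation fits of concentration-response data.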

[10] = Cell Viability - H-4-II-E (AID 543); conditions: H-4-II-E rat hepatoma viability; series mostly up to 92.2 µM; also: potency is read from the fitted curve at half-maximal effect; nearly all actives have a fitted effect of over 35% in size
Method in brief: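 Rat hepatoma H-4-II-E cells, 1500 per well, treated 40 h at 37 °C in complete medium. Cellular ATP read by CellTiter-Glo luminescence; AC50 from Hill fits of concentration-response.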

[11] = Cell Viability - SH-SY5Y (AID 544); conditions: SH-SY5Y neuroblastoma cell viability; viability change, negative = cytotoxic: at 92.2 µM (top of the series); also: nearly all actives have a fitted effect of over 55% in size
Method in brief: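 SH-SY5Y human neuroblastoma cells (1500/well) incubated 5 h, then compound-treated 40 h at 37 °C in complete medium. Viability read as intracellular ATP by CellTiter-Glo luminescence after 20 min; AC50 from Hill-equation fits of qHTS concentration-response.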

[12] = Cell Viability - Mesenchymal (AID 546); conditions: mesenchymal cells viability, qHTS; activity change, negative = cytotoxicity: at 91.7 µM (top of the series);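 also: potency is read from the fitted curve at half-maximal effect; cells exposed to compound for 40 hours before reading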
Method in brief: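 Human kidney mesenchymal cells from normal renal glomeruli, 1000 cells/well, rested 5 hr at 37 °C, then treated 40 hr at 37 °C in complete medium. Cellular ATP read by CellTiter-Glo luminescence; AC50 from Hill-equation fits.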

[13] = target: 3',5'-cyclic-AMP phosphodiesterase 4B (Homo sapiens) (UniProt Q07343); experiment: qHTS Assay for Inhibitors of PDE-IV (AID 607; active = well fitted activation curve with a large enough effect in the main read-out, with a control signal flat, not every such curve was filed as active; also: % of control where 0% means no effect); conditions: HEK293 ACTOne CNG channel cells, membrane potential fluorescence; series mostly up to 22.9 µM
Method in brief: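 Cell-based read-out of cAMP via a modified cyclic nucleotide-gated channel and membrane potential dye (535/590 nm) in HEK293 cells expressing PDE4 endogenously. Compounds tested up to 22.9 uM final; 100 uM RO 20-1724 reference.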

[14] = Cellular Toxicity (caspase-3) HepG2 (AID 654); conditions: HepG2 caspase-3 activation, luminescence; series mostly up to 92.2 µM;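 also: cells exposed to compound for 16 hours before reading; 0% = DMSO alone and 100% = caspase signal from 100 µM tamoxifen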
Method in brief: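 HepG2 cells (1500/well) were treated 16 h at 37 °C in complete medium, then caspase 3/7 activity was read by Caspase-Glo luminescence. Data were normalized to DMSO and 100 uM tamoxifen; AC50 came from Hill-equation fits of qHTS concentration-response.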

[15] = Cellular Toxicity (caspase-3) Jurkat (AID 655); conditions: Jurkat caspase-3 activation, luminescence; caspase-3 activation: at 92.2 µM (top of the series), DMSO = 0%, tamoxifen = 100%;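 also: cells exposed to compound for 16 h at 37 °C before reading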
Method in brief: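 5000 Jurkat cells/well; compound 16 hr, 37 °C; Caspase-Glo 3/7 added, 20 min RT; luminescence read. Norm: DMSO = 0%, tamoxifen 100 uM = 100%. AC50, Hill model.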

[16] = Cellular Toxicity (caspase-3) HUV-EC-C (AID 656); conditions: HUV-EC-C cells, caspase-3 activation (apoptosis); series mostly up to 92.2 µM
Method in brief: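 qHTS; HUV-EC-C, 1000 cells/well; 5 hr settle, 16 hr cmpd, 37°C; Caspase-Glo 3/7, 20 min RT; luminescence. Norm: DMSO = 0%, tamoxifen 100 uM = 100%. Hill-fit AC50.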

[17] = Cellular Toxicity (caspase-3) SHSY5Y (AID 657); conditions: SH-SY5Y caspase-3 activation; series mostly up to 91.7 µM;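 also: cells exposed to compound for 16 hours at 37 °C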
Method in brief: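 qHTS, SH-SY5Y, 1500 cells/well, 5 h pre-incubation 37 °C; compound 16 h 37 °C; Caspase-Glo 3/7 1 h RT; luminescence. Norm.: DMSO = 0, 10 uM staurosporine = 100%. Hill fit → AC50.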

Sequence of Glucocorticoid receptor (Homo sapiens) (P04150 whole entry, looked up, the tested form may be a part): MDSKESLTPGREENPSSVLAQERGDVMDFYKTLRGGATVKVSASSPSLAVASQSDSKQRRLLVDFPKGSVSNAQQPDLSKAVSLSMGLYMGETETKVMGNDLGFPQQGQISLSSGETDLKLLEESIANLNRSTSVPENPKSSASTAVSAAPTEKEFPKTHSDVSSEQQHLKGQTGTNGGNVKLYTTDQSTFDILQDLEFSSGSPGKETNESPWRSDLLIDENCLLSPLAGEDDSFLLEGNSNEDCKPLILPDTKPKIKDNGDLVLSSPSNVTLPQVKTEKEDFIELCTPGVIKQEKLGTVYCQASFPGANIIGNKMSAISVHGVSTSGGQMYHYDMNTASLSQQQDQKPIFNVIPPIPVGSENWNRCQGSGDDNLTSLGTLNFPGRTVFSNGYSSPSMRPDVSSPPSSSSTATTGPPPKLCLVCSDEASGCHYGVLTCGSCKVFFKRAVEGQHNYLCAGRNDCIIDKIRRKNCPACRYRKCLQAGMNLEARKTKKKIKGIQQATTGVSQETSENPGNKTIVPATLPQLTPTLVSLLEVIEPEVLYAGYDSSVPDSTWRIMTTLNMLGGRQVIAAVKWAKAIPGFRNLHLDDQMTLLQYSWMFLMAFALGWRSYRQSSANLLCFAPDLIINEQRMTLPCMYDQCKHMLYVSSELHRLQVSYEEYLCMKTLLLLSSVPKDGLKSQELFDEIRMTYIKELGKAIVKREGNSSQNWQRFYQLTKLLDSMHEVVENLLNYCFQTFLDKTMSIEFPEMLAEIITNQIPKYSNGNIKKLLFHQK
Sequence of 3',5'-cyclic-AMP phosphodiesterase 4B (Homo sapiens) (Q07343 whole entry, looked up): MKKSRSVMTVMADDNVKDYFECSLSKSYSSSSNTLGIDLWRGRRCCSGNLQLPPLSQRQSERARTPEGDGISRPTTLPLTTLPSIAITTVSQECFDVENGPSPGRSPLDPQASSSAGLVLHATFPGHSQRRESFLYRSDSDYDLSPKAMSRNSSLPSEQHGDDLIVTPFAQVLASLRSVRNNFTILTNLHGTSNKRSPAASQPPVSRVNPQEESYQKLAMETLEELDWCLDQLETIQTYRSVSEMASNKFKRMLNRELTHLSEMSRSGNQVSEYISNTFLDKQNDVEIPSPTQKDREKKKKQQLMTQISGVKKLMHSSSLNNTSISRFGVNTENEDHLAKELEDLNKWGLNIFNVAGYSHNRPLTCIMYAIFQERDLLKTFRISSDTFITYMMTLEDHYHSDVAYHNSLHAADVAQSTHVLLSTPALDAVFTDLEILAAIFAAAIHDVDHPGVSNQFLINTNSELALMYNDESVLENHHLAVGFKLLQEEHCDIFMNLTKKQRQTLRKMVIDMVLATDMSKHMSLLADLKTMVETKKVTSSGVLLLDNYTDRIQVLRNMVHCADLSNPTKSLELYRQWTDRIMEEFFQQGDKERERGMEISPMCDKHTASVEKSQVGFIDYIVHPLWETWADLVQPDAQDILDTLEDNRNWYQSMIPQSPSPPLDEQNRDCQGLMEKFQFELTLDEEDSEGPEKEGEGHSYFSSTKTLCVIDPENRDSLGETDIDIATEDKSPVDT
Sequence of Lysosomal acid glucosylceramidase (Homo sapiens) (P04062 whole entry, looked up): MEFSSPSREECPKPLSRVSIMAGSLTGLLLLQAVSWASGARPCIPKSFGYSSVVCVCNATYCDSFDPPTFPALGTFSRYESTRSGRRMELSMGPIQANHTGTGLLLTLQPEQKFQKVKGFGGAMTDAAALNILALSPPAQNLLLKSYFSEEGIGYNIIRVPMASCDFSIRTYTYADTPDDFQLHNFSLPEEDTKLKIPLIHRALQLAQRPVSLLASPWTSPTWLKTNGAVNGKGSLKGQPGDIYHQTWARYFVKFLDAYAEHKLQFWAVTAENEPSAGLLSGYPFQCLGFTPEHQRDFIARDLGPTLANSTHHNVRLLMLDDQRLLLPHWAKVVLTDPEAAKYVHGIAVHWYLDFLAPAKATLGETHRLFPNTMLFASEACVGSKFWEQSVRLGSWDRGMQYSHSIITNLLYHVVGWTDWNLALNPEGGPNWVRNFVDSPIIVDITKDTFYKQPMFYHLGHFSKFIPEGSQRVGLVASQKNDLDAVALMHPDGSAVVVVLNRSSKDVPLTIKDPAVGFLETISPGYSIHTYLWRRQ
Sequence of Cytochrome P450 1A2 (Homo sapiens) (P05177 whole entry, looked up): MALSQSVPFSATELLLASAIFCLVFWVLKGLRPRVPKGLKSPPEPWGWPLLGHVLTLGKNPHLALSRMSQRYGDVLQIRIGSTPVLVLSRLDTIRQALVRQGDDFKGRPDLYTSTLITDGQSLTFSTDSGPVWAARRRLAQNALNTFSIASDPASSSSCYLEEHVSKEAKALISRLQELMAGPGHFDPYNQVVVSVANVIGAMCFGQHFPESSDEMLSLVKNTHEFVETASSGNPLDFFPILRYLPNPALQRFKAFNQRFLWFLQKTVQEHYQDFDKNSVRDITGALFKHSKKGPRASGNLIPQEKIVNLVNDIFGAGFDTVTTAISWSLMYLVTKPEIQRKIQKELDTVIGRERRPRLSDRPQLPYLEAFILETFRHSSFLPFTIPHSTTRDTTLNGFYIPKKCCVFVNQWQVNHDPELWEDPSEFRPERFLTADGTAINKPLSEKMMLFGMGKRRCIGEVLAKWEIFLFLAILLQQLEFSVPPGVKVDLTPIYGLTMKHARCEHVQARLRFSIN

N=C1C=CC(=C(c2ccc(N)cc2)c2ccc(N)cc2)C=C1
inactive: Potency [1] > 11.4 µM | activity, negative = inhibition [4] -20.9% | Potency [5] > 46 µM | Potency [6] > 9.22 µM | Potency [13] | Potency [14] | Potency [15] | Potency [16] | Potency [17]
active: Potency [2] 3.98 µM | Potency [3] 18.6 µM | Potency [7] 3.98 µM | Potency [8] 3.16 µM | Potency [9] 20 µM | Potency [10] 31.6 µM | viability change, negative = cytotoxic [11] -99.9% | Potency [12] 7.94 µM
